# From ChEMBL document CHEMBL3988442, “University of Dundee, Small-Polar-MMV Screening Library” (2021)
# About 1,200 (3.2%) of roughly 38,000 compounds showed an effect of 50% or more. The median lay at about -58%. This excerpt belongs to a sample that is enriched for strong results.
# Tested on: Plasmodium falciparum
# Assay: Calibr Malaria Delayed Death Assay SOP
# Assay type: functional, organism-based
# Design: scale not given: in the data most compounds retested in dose-response had high values
# Conditions: concentration 4.99e-06 (unit not given; other assays of the set use mol/L)
row,Structure (SMILES),Percent Effect [%]
1,Cc1ncsc1CNCC(C)c1nc2ccccc2o1 (stereo not given),-88.91
2,Fc1ccc(CNCCn2cccn2)c(Cl)c1,-121.7
3,COc1ccc(C[C@H]2CN(c3cc(OC)ncn3)CC[C@@H]2OC)cc1.O=C(O)C(F)(F)F,-3.62
4,Cn1nc(CN2CCCCC2)c2c1CN(C(=O)c1ccoc1)C2,14.54
5,CCOCC1CN(CC2CC2)Cc2nn(C)cc21.O=C(O)C(F)(F)F (stereo not given),-95.19
6,O=C(CCNS(=O)(=O)c1ccc(F)cc1)NCc1ccoc1,-96.77
7,Cc1nn(C2CCS(=O)(=O)C2)c(O)c1Cc1ccccc1Cl (stereo not given),-17.18
8,O=C(O)CN1CCC(c2ccccc2)C1 (stereo not given),-52.87
9,O=C(CNc1ccccc1Cl)Nc1cc(-n2cnnn2)ccc1F,-95.2
10,Cc1cc(NC(=O)Cc2ccccc2O)c[nH]c1=O,-29.46
11,CCOc1cccc(C(C)NCc2ccc(OC)c(OC)c2OC)c1 (stereo not given),77.1
12,c1ccc(C(OCCNC2CCc3ncnn3C2)c2ccccc2)cc1 (stereo not given),43.54
13,Cc1ccc(C(CNCc2cccc3c2OCO3)N2CCOCC2)o1 (stereo not given),65.56
14,CO[C@H]1CCN(c2ncccn2)[C@H]1Cc1ccccc1,-101.2
15,COCCN1C(=O)CC(c2cccnc2)C12CCN(C(=O)C1CC1)CC2.O=C(O)C(F)(F)F (stereo not given),-113.7
16,CC(O)CCN(C)S(=O)(=O)Cc1ccc(Br)cc1 (stereo not given),-27.23
17,CN1[C@H](CN2CCCC2)C[C@@H]2CN(Cc3ccoc3)CC[C@@H]21.O=C(O)C(F)(F)F.O=C(O)C(F)(F)F.O=C(O)C(F)(F)F,57.43
18,COCC1CC2(CCN(C(C)=O)CC2)CN1Cc1csc(C)n1.O=C(O)C(F)(F)F (stereo not given),-10.79
19,Cc1ncnc2c1CCN(C(=O)Cc1ccccn1)CC2.O=C(O)C(F)(F)F,-129.8
20,Nc1nc2c(c(NC(=O)Nc3cccc(Cl)c3)n1)CCCC2,-1.173
21,COCCC(=O)N1CCC2(CCN(Cc3ccc(C)cc3)CC2)C1.O=C(O)C(F)(F)F,-50.1
22,Cc1cc(N(C)CCN(C)C)n2nc(C)cc2n1,-114.6

row,Structure (SMILES),Percent Effect [%]
1,CC(C)[C@@H]1CN(C2CCN(Cc3ccccc3)CC2)C[C@H]1NS(C)(=O)=O,2.556
2,O=C1NCC(C(=O)Nc2ncc(Cc3ccc(F)cc3F)s2)N1 (stereo not given),-63.93
3,COc1ccc(C[C@H]2CN(Cc3ccoc3)CC[C@H]2OC)cc1.O=C(O)C(F)(F)F,74.09
4,Cn1ccnc1CN1CC2(CCN(Cc3ccncc3)C2)C1,-45.53
5,O=C(Cn1cc(C2CC2)nn1)N(Cc1cccs1)CC1CCCO1 (stereo not given),-9.508
6,Cc1nnsc1C(=O)NCc1cccnc1N(C)Cc1ccccc1,-61.52
7,COc1ccc(N2CCCC3(C2)CN(c2nncs2)CCO3)cc1 (stereo not given),87.98
8,O=C(COCC(=O)N(c1ccccc1)c1ccccc1)N1CCOCC1,-115.4
9,COCCCN1CCC(NC2CSCCc3ccccc32)CC1 (stereo not given),-4.969
10,COc1ccc(F)cc1CN1CCC(O)(CN2CCCCC2)C1 (stereo not given),69.8
11,O=S(=O)(Cc1cccc(F)c1)NCC(O)Cc1ccccc1 (stereo not given),-87.6
12,NC(=O)CN(Cc1ccc(Br)cc1)C(=O)c1cccnc1,-140.6
13,COc1cc(C(=O)NCc2ccc3c(c2)CCCN3C)cc(OC)c1Br,65
14,O=S(=O)(C1CC1)N1CCc2ncnc(N3CCOCC3)c2CC1,-72.08
15,Cc1csc(C2CCCCN2C(=O)COCc2nc(C)no2)n1 (stereo not given),-74.6
16,Cc1cnc(N2CCN(C)CC2)nc1-c1ccnn1C,-103.6
17,Cc1cccc(N2CCN(C(=O)CNCCn3cc(C)cn3)CC2)c1,-74.29
18,Cc1nc2ccccc2nc1CN1CCCC1Cn1cccn1 (stereo not given),67.78
19,CN(C)c1nc(N)nc(CN2CCC(c3ccccc3)CC2)n1,80.66
20,COc1cc2nc(NCc3cc(C)on3)nc(N)c2cc1OC,61
21,COc1cccc2c1ccn2CC(=O)Nc1nc[nH]n1,-178.4
22,CNC(=O)c1cnc2c(C)csc2c1,-145.8

row,Structure (SMILES),Percent Effect [%]
1,Cn1cccc1C(O)CNC(=O)COc1ccc(Cl)cc1Cl (stereo not given),-33.74
2,O=C(O)C(F)(F)F.O=C(O)C(F)(F)F.c1ccc(COC[C@@H]2CCC[C@]23CN(Cc2nccs2)CCO3)nc1,-24.57
3,O=C(O)c1ccc(CNC(=O)C2CCN(C(=O)C3CCC3)CC2)s1,-58.95
4,COc1cccc(-c2cc(CN)ccc2F)c1F,-75.66
5,Nc1nc2c(c(N3CCC(CCn4cccn4)CC3)n1)CCNCC2,0.6794
6,CCOCC1CN(Cc2ccc(OC)cc2)Cc2nn(CC3CC3)cc21.O=C(O)C(F)(F)F (stereo not given),-47.96
7,NC(=O)NC(=O)CCN1CCCC1c1cccc2c1OCCO2 (stereo not given),22.71
8,COc1ccc(OC)c(CN2CCC(c3cc(O)nc(C)n3)C2)c1 (stereo not given),-6.514
9,COCc1noc(Cn2c(C3CC3)nc3ccccc32)n1,-91.38
10,NCCn1cc(C(=O)N2CCCCCC2c2cccc(F)c2)nn1 (stereo not given),-109.1
11,COc1nccc(N2CC[C@@H](N3CCCCCC3)[C@H](O)C2)c1C#N,51.1
12,Cc1ccccc1C(=O)N1CCO[C@H]2[C@H](OCCN(C)C)CC[C@@H]21.O=C(O)C(F)(F)F,-35.41
13,N#CCSCCCN1CCN(C(=O)c2ccccc2F)CC1,-147
14,CC1CCc2[nH]c(=O)c(C(=O)N3CCc4ccccc4C3)cc2C1 (stereo not given),-106.2
15,COc1ccccc1N1CCN(C(=O)CCc2nncn2C)C(C)C1 (stereo not given),-70.09
16,Cc1cnc(N2C(=O)CSC2c2cccs2)s1 (stereo not given),-26.83
17,CN1CCO[C@@H]2CN(S(=O)(=O)c3cccs3)CC[C@@H]2C1.O=C(O)C(F)(F)F,-26.8
18,Cl.NC(CC1CCCCC1)c1ccccc1 (stereo not given),55.85
19,COC1CCN(C(=O)C2CCCC2)CC(=O)N(C)c2ccccc21 (stereo not given),-134
20,CC(C)(N)CNS(=O)(=O)Cc1cccc2cccnc12.Cl,-113.8
21,COc1ccc(F)cc1CN1CCCC(c2cc(C(N)=O)[nH]n2)C1 (stereo not given),-17.41
